Assay outcomes deposited in PubChem by National Center for Advancing Translational Sciences (NCATS).
ALDH1A1 block – blocks purified human ALDH1A1 activity | AID 1030 | hit rate 7.3% among 220,000 | P00352 | Purified ALDH1A1, NADH fluorescence, propionaldehyde substrate | Potency, µM (top dose mostly 75.3 µM), without a hit: top-dose activity, negative = inhibition, usual class: inhibitors;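 also: potency is read from the fitted curve at half-maximal effect; plate controls were no enzyme wells and a reference inhibitor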
Target sequence (P00352 whole entry, looked up): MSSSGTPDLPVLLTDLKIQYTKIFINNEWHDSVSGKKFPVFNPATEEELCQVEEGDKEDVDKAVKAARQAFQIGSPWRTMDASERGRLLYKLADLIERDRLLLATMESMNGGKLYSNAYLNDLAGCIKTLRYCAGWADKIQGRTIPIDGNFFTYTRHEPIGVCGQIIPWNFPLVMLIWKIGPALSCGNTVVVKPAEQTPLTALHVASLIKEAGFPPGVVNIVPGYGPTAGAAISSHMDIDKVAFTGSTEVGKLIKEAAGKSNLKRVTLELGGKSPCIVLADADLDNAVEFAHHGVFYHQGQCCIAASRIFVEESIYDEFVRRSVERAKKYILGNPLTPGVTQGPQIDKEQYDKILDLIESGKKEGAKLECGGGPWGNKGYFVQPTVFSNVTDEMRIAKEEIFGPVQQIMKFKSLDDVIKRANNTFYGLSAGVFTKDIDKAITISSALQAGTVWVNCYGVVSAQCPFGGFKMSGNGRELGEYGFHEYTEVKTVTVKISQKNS
PNC assembly inh – inhibitors of perinucleolar compartment assembly. PC3M PTB-GFP, PNC prevalence imaging, 16 h; stronger effect = lower value. activity change (PNC), negative = inhibition, % at 10 µM. hit rate 3.1% among 140,000. AID 2417;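 active = readout at or below -70, meaning at least 70% loss of cells showing the perinucleolar compartment, a nuclear body marking cancer cells; inconclusive = readout between -30 and a set limit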;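 also: plate controls were DMSO wells for no effect and camptothecin positive control wells for full effect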
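Read-out is percentage of cells bearing a perinucleolar compartment, from automated 20x imaging of fixed, Hoechst-stained PC3M PTB-GFP cells. Cells were seeded 4 h, then exposed 16 h to compound (23 nl of library stock) in duplicate plates.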
HPGD block – inhibitors of human 15-hydroxyprostaglandin dehydrogenase (HPGD) | purified HPGD, NADH fluorescence kinetic, PGE2 substrate | Potency, µM, for inactives: top-dose activity change, negative = inhibition, most hits filed as inhibitors | hit rate 4.3% among 150,000 | AID 894; also: potency is read from the fitted curve at half-maximal effect
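NADH formation kinetics: reaction with 30 uM PGE2 and 1 mM NAD+ (final), 20 nM enzyme, Tris-HCl pH 8 with Tween 20, after 15 min compound preincubation at room temperature. Fluorescence change, last versus first of five reads.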
12-hLO inh – inhibitors of human 12-lipoxygenase (ALOX12). P18054. hit rate 0.12% among 150,000. Potency, µM (series often up to 57.1 µM), for the others: at the highest dose activity change, negative = inhibition, actives largely listed as inhibitors. purified 12-hLO, xylenol orange hydroperoxide absorbance; active = well fitted curve in the direction sought with a large enough effect; inconclusive = small, poorly fitted or top-dose-only effect, or another doubt; inactive = no such curve, though single readings can be large; an effect the other way counts as inactive or inconclusive; also: potency is read from the fitted curve at half-maximal effect; nearly all actives have a fitted effect of over 55% in size
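Hydroperoxide formation by human 12-lipoxygenase from 40 uM arachidonic acid was followed colorimetrically via ferric-xylenol orange complex, using the 573/405 nm absorbance ratio. Enzyme concentration was 150 nM, with 30 min reaction at room temperature.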
IMPase Li inh – membrane-permeable IMPase blocker, potentiated with lithium; Potency, µM (highest dose often 59.4 µM), inactives show top-dose activity, negative = IMPase inhibition, actives largely listed as inhibitors; hit rate 0.35% among 210,000; CHO-M1 cells, IP1 TR-FRET (IP-One), carbachol + lithium; active = well fitted curve in the direction sought with a large enough effect; inconclusive = small, poorly fitted or top-dose-only effect, or another doubt; inactive = no such curve, though single readings can be large; an effect the other way counts as inactive or inconclusive;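 also: IP1 builds up when IMPase is blocked and the TR-FRET signal falls; potency is read from the fitted curve at half-maximal effect; plate controls were basal vehicle for no effect and high inhibitor control for full effect; nearly all actives have a fitted effect of over 50% in size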
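CHO cells stably expressing M1 receptor (2000/well) were cultured 16–30 h, then exposed to compounds with a small lithium addition for 30 min at 37C. IP1 was measured by TR-FRET competition; AC50 from Hill fits.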
IMPase cell inh – IMPase inhibition in cells; CHO-M1 cells, IP1 accumulation, HTRF TR-FRET ratio; inhibition (IP1 accumulation), % at 46.1 µM; 120,000 tested, under 10 active; active = well fitted curve in the direction sought with a large enough effect in the signal ratio, not every such curve was filed as active; inconclusive = small, poorly fitted or top-dose-only effect, or a change in a side signal; inactive = no such curve, though single readings can be large or run the other way; the % refers to the signal ratio;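 also: cells stimulated with carbachol in lithium chloride buffer; plate controls were DMSO basal wells for no effect and reference inhibitor wells for full effect; higher means more IMPase inhibition seen as more IP1 and lower FRET ratio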
Target sequence (P97697 whole entry, looked up): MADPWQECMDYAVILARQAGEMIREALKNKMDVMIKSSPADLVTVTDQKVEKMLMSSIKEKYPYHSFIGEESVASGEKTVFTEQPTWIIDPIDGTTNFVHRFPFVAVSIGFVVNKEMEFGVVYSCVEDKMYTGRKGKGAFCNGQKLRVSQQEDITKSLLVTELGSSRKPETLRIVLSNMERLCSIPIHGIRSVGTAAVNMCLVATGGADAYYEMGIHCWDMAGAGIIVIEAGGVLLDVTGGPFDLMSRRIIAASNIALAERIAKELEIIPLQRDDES
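Seeded CHO-M1 cells were dosed with compound at up to 46 uM, stimulated with carbachol for 30 min, then lysed in IP-One detection reagents. Higher IP1 lowers the TR-FRET signal.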
Numbers without * were called inactive; ? = inconclusive; . = no result shown; [ ] = dose if it differs, or a comment. Sampled rows, rich in hits. Any-hit rate of the full collection: about 11%. Unless noted, calls follow the shape of the dose curve; as a rule, active = well fitted inhibition curve with a large enough effect (not every such curve was filed as active); inconclusive = small, poorly fitted or top-dose-only effect, or another doubt; inactive = no such curve, though single readings can be large or run the other way. Unless noted, % is scaled to controls: 0 for no effect and ±100 for the full control effect.

SMILES | ALDH1A1 block | PNC assembly inh | HPGD block | 12-hLO inh | IMPase Li inh | IMPase cell inh
O=C(COC(=O)c1ccc(F)cc1F)NC1CC1 | 0.1% | . | . | . | 2.3% | .
Cc1ccc(C(=O)N(c2c(C)n(C)n(-c3ccccc3)c2=O)C(C)C)cc1 | 14.7% | 27.6 | 2.1% | 5.5% | -6.2%[38.3 µM] | 1.8
CC(=O)c1cc2c(cc1NC(=O)CCCC(=O)O)OCO2 | 0.4% | 23.3 | -13.8% | -0.4% | -7.1%[38.3 µM] | -0.2
Nc1ccccc1[N+](=O)[O-] | 10.6% | . | -5.7% | -3.3% | 11.5% | .
Cc1ccc(S(=O)(=O)N(CC(=O)O)Cc2cccc(C)c2)cc1 | -2.9% | . | 3.8% | 0.2% | . | .
CN(C)CCN(C)C(=O)c1ccc(-n2c(=O)c(=O)[nH]c3ccccc32)cc1 | -4.8% | . | -7.9% | -0.3% | . | .
COc1cc(CNn2c(C)n[nH]c2=S)cc(Cl)c1OCc1ccc(F)cc1 | -0.6% | -7.2 | 12.6µM* | ? | 46.8%[38.3 µM] | 2.1
c1ccc(CSc2nnnn2-c2ccccc2)cc1 | ? | -25.3 | -20.3% | 0.9% | 33.8%[38.3 µM] | 1.4
Cn1c(=O)n(C)c2cc(N3CCOCC3)c(NC(=O)c3c(F)cccc3F)cc21 | . | . | . | . | . | -2.2
O=C(Cn1cnc2sc(-c3ccccc3)cc2c1=O)NCCc1ccccc1 | ? | ? | ? | -2.0% | 28.2µM* | -5.7
Cn1c(=O)cnc2cnc(Oc3ccccc3)nc21 | ? | . | -7.9% | -0.9% | -4.7% | .
CC(C)NC(=O)c1onc(CSc2cccc3ccccc23)c1C(=O)O | ? | 68.2 | 22.4µM* | 4.7% | -4.1%[38.3 µM] | -1.9
COc1ccc(-c2nc3ccccc3o2)cc1NC(=O)COc1ccc(C(C)(C)C)cc1 | . | . | . | . | . | -4.6
O=c1cnc2cnc(Oc3ccccc3)nc2n1C[C@H]1CCCO1 | ? | . | -14.0% | -2.0% | 0.5% | .
Cn1cc(/C=N/n2cnc3scc(-c4ccc(Cl)cc4)c3c2=O)c2ccccc21 | ? | -99.0* | ? | -0.7% | -16.6%[38.3 µM] | 0.8
CCOC(=O)c1sc(NC(=O)CSc2nc(C)cc(-c3ccccc3)n2)c(C#N)c1C | 3.16µM* | -11.7 | 7.08µM* | -2.9% | -5.3% | -0.9
COc1ccc(NCc2nnc(SCC(=O)Nc3cc(C)cc(C)c3)o2)cc1 | 3.16µM* | 24.6 | -29.4% | -3.7% | 41.2%[38.3 µM] | -2.0
COc1cc(NC(=O)Cn2c(C)cc3ccccc3c2=O)cc(OC)c1OC | ? | -6.5 | -25.4% | -0.1% | 25.1µM* | ?
CCN1CCCC1CN(Cc1cc2ccc(C)cc2[nH]c1=O)C(=S)Nc1ccccc1OC (stereo not given) | 13.8% | -5.4 | -10.2% | 2.5% | -4.6% | .
CC1(C)CC(=O)c2c(oc3cc(O)c(O)cc23)C1 | 2µM* | 47.3 | 6.31µM* | -17.6% | 14.4% | 1.7
CCOC(=O)C(=O)Nc1nnc(C2CCCCC2)s1 | 31.6µM* | 24.3 | 15.8µM* | -2.8% | 12.0%[38.3 µM] | 0.3
CCOc1ccc(CCNC(=O)c2nnc(Cc3cc(OC)c(OC)c(OC)c3)o2)cc1OCC | . | . | . | . | . | 5.2
COc1ccccc1N(CC(=O)NCc1ccccc1)C(=O)CCC(=O)Nc1ccccn1 | -7.7% | -100.0* | -13.9% | 1.8% | 8.4% | 6.0
CC12C=C(/C=C/c3ccc(Br)cc3)C(C)(C1)C(c1ccc(Br)cc1)CC2=O (stereo not given) | 2.8%[13.5 µM] | . | . | . | . | .
O=S(=O)(N/N=C/c1cccc(OC2CSC2)c1)c1ccccc1 | -1.2% | -112.2* | -6.7% | -2.6% | 1.5% | .
SMILES | ALDH1A1 block | PNC assembly inh | HPGD block | 12-hLO inh | IMPase Li inh | IMPase cell inh
O=C(O)c1cc(C(=O)O)cc(-c2ccc(/C=c3/sc4nc5ccccc5n4c3=O)o2)c1 | ? | . | . | . | -1.9% | .
O=C(N/N=C/c1c[nH]c2ccccc12)c1cc(-c2ccc(-c3ccccc3)cc2)n[nH]1 | 4.1% | -13.3 | ? | 5.5% | -10.9%[38.3 µM] | 17.9
CC(=O)C1=C(O)CC(c2ccccc2)CC1=NCCc1c(C)[nH]c2ccc(C)cc12 (stereo not given) | ? | -118.9* | -23.4% | -1.1% | ? | .
CCN(CC)S(=O)(=O)c1ccc(/C=C/C(=O)OCC(=O)N(C(C)C)C(C)C)cc1 | 1.2% | . | . | . | 14.3% | .
CCn1c2ccccc2c2nnc(SCC(=O)NC3CCS(=O)(=O)C3)nc21 (stereo not given) | -3.0% | ? | 31.6µM* | -1.3% | -9.5% | -4.4
C=CCSC1=Nc2sccc2C2=NC(=O)CN12 | 14.1µM* | 79.6 | -9.2% | -2.2% | -0.9%[38.3 µM] | -4.2
NC1=NC(=O)/C(=C\c2ccc(O)c([N+](=O)[O-])c2)S1 | -16.4% | . | . | . | 28.5% | .
O=C(NC1CCCCC1)C(c1cccnc1)N(C(=O)c1csnn1)C1CCCC1 (stereo not given) | 7.8% | -100.0* | -11.1% | -0.7% | 8.8% | 3.1
Cn1c(=O)c([N+](=O)[O-])c(NCc2ccccc2)c2ccccc21 | 15.8µM* | ? | 6.31µM* | -4.4% | 16.9%[38.3 µM] | -0.6
COc1cc(NS(=O)(=O)c2ccc(NC(C)=O)cc2)ncn1 | 18.7% | -0.6 | -7.3% | -2.9% | 15.5%[38.3 µM] | -2.6
O=C1CC(N2CCCN(C3CC(=O)N(c4ccc(F)cc4)C3=O)CC2)C(=O)N1c1ccc(F)cc1 (stereo not given) | 12.6µM* | -12.8 | -4.8% | -1.9% | 14.9%[38.3 µM] | 4.3
NCCc1nnc(SCc2c(F)cccc2Cl)o1 | ? | -103.2* | -28.3% | 0.6% | 4.7%[38.3 µM] | 7.7
O=C1C2CC=C(Cl)CC2C(=O)N1CCC[n+]1ccccc1 (stereo not given) | 7.2% | -21.2 | -1.3% | -1.1% | 22.1%[38.3 µM] | 3.5
CCn1c2ccccc2c2cc(NC(=O)CNCC3CCCO3)ccc21 (stereo not given) | 31.6µM* | . | . | . | -16.2% | .
O=C1c2ccccc2C(=O)c2c1ccc(O)c2O | ? | . | 28.2µM* | ? | 61.0% | ?
c1ccc(Cn2c(NCc3ccncc3)nc3ccccc32)cc1 | 25.1µM* | . | . | . | 6.1% | .
Cc1ccc(O)c(-c2cc(C(=O)NCc3ccncc3)[nH]n2)c1 | -7.0% | -5.8 | 5.01µM* | -7.5% | 4.0%[38.3 µM] | 5.5
COc1cccc(NC(=O)COC(=O)Cc2ccccc2[N+](=O)[O-])c1 | ? | . | . | . | -0.7% | .
COc1ccc(NC(=O)N2CCN(S(C)(=O)=O)CC2)c(OC)c1 | 6.8% | . | . | . | -0.6% | .
Cc1ccc(-n2c(N)c(C(=O)N3CCOCC3)sc2=S)cc1 | 3.16µM* | -126.4* | 10µM* | 0.1% | 14.1%[38.3 µM] | -4.2
CC1CCCN(CC(=O)Nc2cccc([N+](=O)[O-])c2)C1 (stereo not given) | ? | 122.2 | -9.5% | -4.3% | 12.3% | -4.9
